Earlier results on 21 compounds are cited in PubChem BioAssay AID977611.

Among all 3,900 compounds or so, about 3,900 (100%) were called active. The limit is not given here; nearly all actives have Kd up to about 4200 µM. The set was probably picked from earlier hits. The list shows a part of the results. Numbered stars: 1 amine (or outer) side, 2 acyl side, 3 side chain; on linkers, the order of the positions; unused ones are H or OH. Where a SMILES comes first, the peptide text is derived from it. Square brackets hold non-standard residues; d marks the D form. Residues, ends and D or L forms follow the SMILES beside them. Peptide text beside a SMILES is read from it. [ ]: non-standard residue; d: D form. X1 = O=C([C@H](Cc1ccc(O[P+](O)(O)O)cc1)N[*:1])[*:2]; Orn(CH(NH2)2) = NC(N)NCCC[C@H](N)C(=O)O

The data set in a line: PubChem AID 977611. As to conditions: PDB protein-ligand complexes, literature Kd.

Take `O=C(CO)[C@@H](O)[C@H](O)[C@H](O)CO[P+](O)(O)O`: the Kd (protein: Glucokinase regulatory protein, PDB entry 3w0l) was 0.095 µM (active). Turning to `O=C(CO[P+](O)(O)O)NO`, the Kd (protein: Fructose-bisphosphate aldolase, PDB entry 4del) was 0.0211 µM (active).

Consider `O=C(O)c1ccc(-c2ccc(C(=S)NCc3ccc(-c4ccnn4-c4ccc(Cl)c(Cl)c4)cc3)c(Cl)c2)o1`, for which the Kd (protein: Replication protein A 70 kDa DNA-binding subunit, PDB entry 4lwc) was 0.19 µM (active).

Consider `COCCO[C@@H]1COCCOC[C@H]1OCCOC`, for which, under “protein: METAL-BINDING PROTEIN YODA, PDB entry 4aw8”, the Kd was 0.022 µM (active). For the compound `C[C@@H](O)[C@H](NC(=O)[C@@H]1CCCN1C(=O)[C@H](CO[P+](O)(O)O)NC(=O)[C@H](Cc1ccc(O)cc1)NC(=O)[C@H](CO)NC(=O)[C@@H]1CCCN1)C(=O)N[C@@H](CO[P+](O)(O)O)C(=O)N1CCC[C@H]1C=O`, where the note is “protein: CTD INTERACTING DOMAIN of RNA processing factor SCAF8(R112T), PDB entry 3d9p”, the Kd is 29 µM (active). Consider `C[C@@H](O)[C@H](NC(=O)[C@@H]1CCCN1C(=O)[C@H](CO)NC(=O)[C@H](Cc1ccc(O)cc1)NC(=O)[C@H](CO)NC(=O)[C@@H]1CCCN1)C(=O)N[C@@H](CO)C(=O)N1CCC[C@H]1C(=O)N[C@H](C=O)CO` (H-PSYSPTSPS-aldehyde), for which the Kd (protein: CTD INTERACTING DOMAIN of RNA processing factor SCAF8(N15M/Y17M), PDB entry 3d9o) was 1000 µM (active). Regarding `C[C@@H](O)[C@H](NC(=O)[C@@H]1CCCN1C(=O)[C@H](CO[P+](O)(O)O)NC(=O)[C@H](Cc1ccc(O)cc1)NC(=O)[C@H](CO)NC(=O)[C@@H]1CCCN1)C(=O)N[C@@H](CO)C(=O)N1CCC[C@H]1C(=O)N[C@@H](CO)C(=O)O`, for the setting “protein: Rtt103 CTD-interacting domain, PDB entry 2l0i”, the Kd is 15 µM (active).

For the compound `NC(=S)Nc1ccc(C[C@H](CN(CC(=O)O)[C@H]2CCCC[C@@H]2N(CC(=O)O)CC(=O)O)N(CC(=O)O)CC(=O)O)cc1`, the Kd by setting is: (protein: Neutrophil gelatinase-associated lipocalin (mutation), PDB entry 4iaw) 0.000234 µM (active); (protein: Neutrophil gelatinase-associated lipocalin (mutation), PDB entry 4iax) 0.000273 µM (active).

Take `N#CCCNc1nonc1-c1nc2ccccc2n1CC(=O)c1ccc(N)cc1`: the Kd (protein: Tubulin, PDB entry 4o2a) was 1.8 µM (active).

As for `CSCC[C@H](NC(=O)[C@@H]1CCCN1C(=O)[C@H](Cc1ccc(O)cc1)NC(=O)[C@@H](N)Cc1ccccc1)C(=O)N[C@@H](CC(C)C)C(=O)N[C@@H](CCCNC(N)N)C(=O)N[C@@H](Cc1ccc(O)cc1)C(=O)N[C@H](C(=O)N[C@@H](CC(N)=O)C(=O)NCC(=O)N1CCC[C@H]1C(=O)N1CCC[C@H]1C(=O)N1CCC[C@H]1C(=O)N[C@H](C(=O)O)[C@@H](C)O)[C@@H](C)O` (H-FYPML[Orn(CH(NH2)2)]YTNGPPPT-OH), where the note is “protein: SUN domain-containing protein 2, PDB entry 4fi9”, the Kd was 0.0456 µM (active). Turning to `CC[C@H](C)[C@H](N)C(=O)N[C@@H](CO)C(=O)N[C@@H](CCCNC(N)N)C(=O)N[C@@H](CO)C(=O)N[C@H](C(=O)N[C@@H](CO[P+](O)(O)O)C(=O)N1CCC[C@H]1C(=O)N[C@H](C(=O)N[C@@H](Cc1ccccc1)C(=O)N[C@@H](CC(N)=O)C(=O)N[C@@H](CCCCN)C(=O)N[C@@H](CCC(N)=O)C(=O)O)[C@@H](C)O)[C@@H](C)O`, the Kd (protein: Breast cancer type 1 susceptibility protein, PDB entry 1t29) is 0.9 µM (active). Consider `CC(C)[C@H](NC(=O)[C@H](CCCNC(N)N)NC(=O)[C@@H](NC(=O)[C@@H]1CCCN1)[C@@H](C)O)C(=O)N[C@@H](CO)C(=O)N[C@@H](CO[P+](O)(O)O)C(=O)N1CCC[C@H]1C(=O)N[C@H](C(=O)N[C@@H](Cc1ccccc1)C(=O)NCC(=O)N[C@@H](C)C(=O)N[C@H](C(=O)O)[C@@H](C)O)C(C)C`, for which the Kd (protein: Breast cancer type 1 susceptibility protein, PDB entry 1y98) was 3.7 µM (active). As for `CC(C)C[C@H](NC(=O)[C@@H]1CCCN1C(=O)CNC(=O)[C@H](Cc1ccccc1)NC(=O)[C@@H](N)CC(=O)O)C(=O)N[C@H](C(=O)NCC(=O)N[C@@H](C)C(=O)O)C(C)C` (H-DFGPLVGA-OH), the Kd (protein: ?-adaptin ear domain of GGA3, PDB entry 1p4u) was 5 µM (active). In the case of `NC(N)NCCC[C@H](N)C(=O)N[C@@H](CO)C(=O)N[C@@H](Cc1ccccc1)C(=O)N[C@@H](CO[P+](O)(O)O)C(=O)N[C@@H](CCC(=O)O)C(=O)N1CCC[C@H]1C(=O)N[C@@H](Cc1ccccc1)C(=O)NCC(=O)O`, for the setting “protein: 14-3-3 protein epsilon, PDB entry 3ual”, the Kd is 1.55 µM (active).

`C[C@H](N)C(=O)N[C@@H](CS)C(=O)N[C@@H](CO[P+](O)(O)O)C(=O)N1CCC[C@H]1C(=O)N[C@@H](CCC(N)=O)C(=O)N[C@@H](Cc1ccccc1)C(=O)NCC(=O)O`: the equilibrium dissociation constant (Kd) (protein: Breast cancer type 1 susceptibility protein, PDB entry 4igk) was 28.2 µM (active).

For `CC[C@H](C)[C@H](NC(=O)[C@H](CCCNC(N)N)NC(=O)[C@H](CC(N)=O)NC(=O)[C@H](Cc1ccccc1)NC(=O)[C@@H](NC(=O)[C@@H]1CCCN1C(=O)[C@H](CC(C)C)NC(=O)[C@H](CCCNC(N)N)NC(=O)[C@@H](N)CCCNC(N)N)[C@@H](C)CC)C(=O)N[C@@H](CO)C(=O)N[C@H](C(=O)N[C@@H](CO)C(=O)O)C(C)C` (H-[Orn(CH(NH2)2)][Orn(CH(NH2)2)]LPIFN[Orn(CH(NH2)2)]ISVS-OH), for the setting “protein: CCR4-NOT transcription complex subunit 1, PDB entry 4j8s”, the Kd is 2 µM (active). Consider `CSCC[C@H](NC(=O)[C@@H]1CCCN1C(=O)[C@H](CC(N)=O)NC(=O)[C@@H]1CCCN1C(=O)[C@H](Cc1cnc[nH]1)NC(=O)[C@@H](N)CC(C)C)C(=O)N[C@@H](Cc1ccc(O[P+](O)(O)O)cc1)C(=O)N[C@@H](C)C(=O)N[C@@H](CCCNC(N)N)C(=O)O` (H-LHPNPM[X1]A[Orn(CH(NH2)2)]-OH), for which the Kd (protein: Protein Dok7(PH-PTB), PDB entry 3ml4) was 4.7 µM (active).

For `CC(C)[C@H](NC(=O)[C@@H]1CCCN1C(=O)[C@H](CO[P+](O)(O)O)NC(=O)[C@@H](N)CCCNC(N)N)C(=O)N[C@@H](Cc1ccccc1)C(=O)N[C@@H](CO)C(=O)O`, for the setting “protein: Breast cancer type 1 susceptibility protein, PDB entry 4ifi”, the Kd is 3.34 µM (active). On to `CC(C)C[C@H](NC(=O)[C@H](CCCNC(N)N)NC(=O)[C@H](Cc1ccccc1)NC(=O)[C@@H](N)CC(C)C)C(=O)N[C@@H](CCCNC(N)N)C(=O)N[C@@H](Cc1c[nH]cn1)C(=O)N[C@@H](Cc1ccccc1)C(=O)N1CCC[C@H]1C(=O)N[C@@H](CS)C(=O)NCC(=O)N[C@@H](CC(N)=O)C(=O)N[C@H](C(=O)N[C@@H](CC(N)=O)C(=O)N[C@@H](Cc1ccc(O)cc1)C(=O)NCC(=O)N[C@@H](Cc1ccc(O)cc1)C(=O)N[C@@H](CCC(N)=O)C(=O)N[C@@H](CCC(N)=O)C(=O)N[C@@H](CCC(N)=O)C(=O)O)C(C)C` (HELM PEPTIDE1{L.F.[NC(N)NCCC[C@H](N[*:1])C(=O)[*:2]].L.[NC(N)NCCC[C@H](N[*:1])C(=O)[*:2]].H.F.P.C.G.N.V.N.Y.G.Y.Q.Q.Q}$$$$V2.0), for which the Kd (protein: PTB domain of SNT-2, PDB entry 2kup) is 0.2 µM (active). With `CC(C)C[C@H](NC(=O)CNC(=O)[C@H](CC(N)=O)NC(=O)[C@@H](N)Cc1ccccc1)C(=O)N[C@H](C(=O)N[C@@H](CO[P+](O)(O)O)C(=O)N1CCC[C@H]1C(=O)N[C@@H](CCC(N)=O)C(=O)N[C@@H](CCCNC(N)N)C(=O)N[C@@H](CO[P+](O)(O)O)C(=O)O)[C@@H](C)O`, the Kd (protein: Saccharomyces cerevisiae Skp1 and Cdc4 (263-744), PDB entry 3v7d) is 0.41 µM (active). Consider `C[C@H](NC(=O)[C@H](CCC(=O)O)NC(=O)[C@@H]1CCCN1C(=O)[C@H](Cc1ccccc1)NC(=O)[C@@H](NC(=O)[C@@H]1CCCN1C(=O)[C@H](CO[P+](O)(O)O)NC(=O)[C@H](CCC(N)=O)NC(=O)[C@@H]1CCCN1)[C@@H](C)O)C(=O)NCC(=O)O`, for which the Kd (protein: Breast cancer type 1 susceptibility protein(BRCA1), PDB entry 3coj) is 5.2 µM (active).
